{"source": "PubChem BioAssay (NCATS)", "assay": "qHTS for identification of novel therapeutic agents for treatment of microphthalmiaassociated transcription factor (MiT) renal cell carcinoma (RCC) (AID 1963991)", "conditions": "CellTiter-Glo, 48 h, stronger effect = lower value", "description": "PI: Marston Linehan Ph.D.\nUrologic Oncology Branch, Center for Cancer Research (CCR)\nNational Cancer Institute (NCI), National Institute of Health (NIH), Bethesda, Maryland\nMiT-Renal Cell Carcinoma (RCC) is characterized by genomic translocations involving microphthalmia-associated transcription factor (MiT) family members TFE3, TFEB, or MITF. MiT-RCC represents a specific subtype of sporadic RCC that is predominantly seen in young patients and can present with heterogeneous histological features making diagnosis challenging. Moreover, the disease biology of this aggressive cancer is poorly understood and there is no accepted standard of care therapy for patients with advanced disease. Tumor-derived cell lines have been established from human TFE3-RCC providing useful models for preclinical studies. TFE3-RCC tumor derived cell lines and their tissues of origin were characterized by IHC and gene expression analyses. An unbiased high-throughput drug screen was performed to identify novel therapeutic agents for treatment of MiT-RCC. Potential therapeutic candidates were validated in in vitro and in vivo preclinical studies. Mechanistic assays were conducted to confirm the on-target effects of drugs. The results of a high-throughput small molecule drug screen utilizing three TFE3-RCC tumor-derived cell lines identified five classes of agents with potential pharmacological efficacy, including inhibitors of phosphoinositide-3-kinase (PI3K) and mechanistic target of rapamycin (mTOR), and several additional agents, including the transcription inhibitor Mithramycin A. Upregulation of the cell surface marker GPNMB, a specific MiT transcriptional target, was confirmed in TFE3-RCC and evaluated as a therapeutic target using the GPNMB-targeted antibody-drug conjugate CDX-011. […] The results of the high-throughput drug screen and validation studies in TFE3-RCC tumor-derived cell lines have provided in vitro and in vivo preclinical data supporting the efficacy of the PI3K/mTOR inhibitor.\nSEQUENCE No. (e.g., 1, 2, 3, etc.); […] (e.g., Cells, Incubation, Reagent, etc.); VALUE; DESCRIPTION.\n1; Cells; 3 uL; white, solid-bottom Grenier assay plate.\n2; Compounds; 23 nL; Kalypsis pin-tool (Wako USA).\n3; Incubation; 48 hr; 37 C, 5% CO2, 95% humidity.\n4; Reagent; 3 uL; CellTiter-Glo reagent (Promega).\n5; Incubation; 15 min; room temperature.\n6; Detection; Luminescence; ViewLux plate reader (PerkinElmer).\nNOTES (numbers refer to Sequence numbers above)\n1. Quantitative high-throughput screening (qHTS) of 1912 pharmacologically defined small molecule compounds was conducted on three TFE3-fusion cell lines bearing three different fusion partners (UOK109, UOK124, UOK145). Briefly, 500 cells in complete growth media were plated into white, solid-bottom, 1536-well tissue culture treated plates (Grenier Cat. 789173-F) using a Multidrop Combi cassette dispenser.\n2. Twenty-three nanoliter of 1912 pharmacologically defined small molecule compounds of the NCATS Mechanism Interrogation PlatE (MIPE) version 4.0 were added to each assay plate using a Pintool Dispenser (Wako) equipped with 1536 pin head.\n3. Plates were covered with stainless steel gasketed lids and incubated for 48 hours at standard cell culture conditions.\n4. Viability was assessed by adding 3uL of CellTiter-Glo detection reagent (Promega).\n5. Plates were covered with gasket lids and incubated for 15 minutes at room temperature.\n6. Luminescence was measured on a ViewLux plate reader (PerkinElmer). Post-screen data processing used DMSO controls as 100% viability and empty wells as 0% viability and dose response curve fitting was done for all 11 concentrations for each compound.", "key": {"[1]": {"conditions": "TFE3-RCC UOK109 viability, measured here: UOK109 Z-AUC"}, "[2]": {"conditions": "TFE3-RCC viability, measured here: UOK124 Z-AUC"}, "[3]": {"conditions": "TFE3-RCC viability, measured here: UOK145 Z-AUC"}}, "note": "Records with an inconclusive call do not appear.", "data": [{"smiles": "N[C@@H]1CONC1=O", "values": [{"measurement": "z-score", "setting": "[1]", "value": 0.394}, {"measurement": "z-score", "setting": "[2]", "value": 0.295}, {"measurement": "z-score", "setting": "[3]", "value": 0.675}]}, {"smiles": "CC(C)(C)OC(=O)CN(Cc1ccc(Cl)cc1)Cc1ccc([N+](=O)[O-])s1", "values": [{"measurement": "z-score", "setting": "[1]", "value": 0.406}, {"measurement": "z-score", "setting": "[2]", "value": 0.354}, {"measurement": "z-score", "setting": "[3]", "value": 0.158}]}, {"smiles": "CC(C)(C)NCC(O)c1ccc(O)c(CO)c1", "note": "(configuration not stated)", "values": [{"measurement": "z-score", "setting": "[1]", "value": 0.712}, {"measurement": "z-score", "setting": "[2]", "value": 0.591}, {"measurement": "z-score", "setting": "[3]", "value": 2.94}]}, {"smiles": "CNC(=O)c1ccc(C)c(-n2c(C)cc(OCc3ccc(F)cc3F)c(Br)c2=O)c1", "values": [{"measurement": "z-score", "setting": "[1]", "value": 0.451}, {"measurement": "z-score", "setting": "[2]", "value": 1.43}, {"measurement": "z-score", "setting": "[3]", "value": 0.519}]}, {"smiles": "CCn1cc(C(=O)O)c(=O)c2cc(F)c(N3CCNC(C)C3)c(F)c21", "note": "(configuration not stated)", "values": [{"measurement": "z-score", "setting": "[1]", "value": 0.479}, {"measurement": "z-score", "setting": "[2]", "value": 0.345}, {"measurement": "z-score", "setting": "[3]", "value": 0.675}]}, {"smiles": "Nc1nc2c(ncn2COCCO)c(=O)[nH]1", "values": [{"measurement": "z-score", "setting": "[1]", "value": 0.456}, {"measurement": "z-score", "setting": "[2]", "value": 1.73}, {"measurement": "z-score", "setting": "[3]", "value": 0.51}]}, {"smiles": "O=C1CCC(N2C(=O)c3ccccc3C2=O)C(=O)N1", "note": "(configuration not stated)", "values": [{"measurement": "z-score", "setting": "[1]", "value": 0.392}, {"measurement": "z-score", "setting": "[2]", "value": -0.79}, {"measurement": "z-score", "setting": "[3]", "value": 0.456}]}, {"smiles": "NC(=O)c1cnccn1", "values": [{"measurement": "z-score", "setting": "[1]", "value": 0.906}, {"measurement": "z-score", "setting": "[2]", "value": 0.826}, {"measurement": "z-score", "setting": "[3]", "value": 0.673}]}, {"smiles": "CC(C)OC(=O)C1=CN(C(=O)c2ccc(F)c(F)c2)CC(C)(C)c2c1[nH]c1ccccc21", "values": [{"measurement": "z-score", "setting": "[1]", "value": 0.178}, {"measurement": "z-score", "setting": "[2]", "value": 0.0335}, {"measurement": "z-score", "setting": "[3]", "value": -0.0962}]}, {"smiles": "Clc1cccc(Cl)c1NC1=NCCN1", "values": [{"measurement": "z-score", "setting": "[1]", "value": 0.351}, {"measurement": "z-score", "setting": "[2]", "value": 0.654}, {"measurement": "z-score", "setting": "[3]", "value": -0.377}]}, {"smiles": "NCCc1ccc(O)c(O)c1", "values": [{"measurement": "z-score", "setting": "[1]", "value": 0.759}, {"measurement": "z-score", "setting": "[2]", "value": 0.079}, {"measurement": "z-score", "setting": "[3]", "value": 0.506}]}, {"smiles": "CC(C)(Sc1ccc(CCN(CCCCC2CCCCC2)C(=O)NC2CCCCC2)cc1)C(=O)O", "values": [{"measurement": "z-score", "setting": "[1]", "value": 0.806}, {"measurement": "z-score", "setting": "[2]", "value": 0.0749}, {"measurement": "z-score", "setting": "[3]", "value": 0.555}]}, {"smiles": "Cc1c(C)c2c(c(C)c1O)CCC(C)(COc1ccc(CC3SC(=O)NC3=O)cc1)O2", "note": "(configuration not stated)", "values": [{"measurement": "z-score", "setting": "[1]", "value": 0.729}, {"measurement": "z-score", "setting": "[2]", "value": 0.103}, {"measurement": "z-score", "setting": "[3]", "value": -0.301}]}, {"smiles": "COc1ccccc1-c1cccc(-c2c(O)c3cc(C#N)c(Cl)cc3[nH]c2=O)c1", "values": [{"measurement": "z-score", "setting": "[1]", "value": 1.05}, {"measurement": "z-score", "setting": "[2]", "value": -0.0424}, {"measurement": "z-score", "setting": "[3]", "value": 0.756}]}]}
